From PubChem BioAssay (EPA / NIEHS)
Inconclusive results are not listed. Calls of active or inactive are those of the source. How the source made its calls: active means hit-call score of the fitted dose curve at least 0.9, where 1 is the maximum; inconclusive means response in the unintended direction; inactive means score below 0.9.

assay: ACEA_ER_80hr: ACEA Biosciences xCELLigence Real-Time Cell Analysis on Estrogen Receptor Agonism for Proliferation (AID 2282667); conditions: T47D proliferation, impedance (xCELLigence), 80 h
Experimental: ACEA_ER is a cell-based, single-readout assay that uses T47D, a human breast cell line, with measurements taken at 80 hours after chemical dosing in a 96-well plate, although TO2 (mc0.srcf) used a 384-well plate. Differences in plate size can be ignored given data normalization.ACEA_ER_80hr is one of two assay component(s) measured or calculated from the ACEA_ER assay. It is designed to make measurements of real-time cell-growth kinetics, a form of growth reporter, as detected with electrical impedance signals by Real-Time Cell Electrode Sensor (RT-CES) technology.Data from the assay component ACEA_ER_80hr was analyzed into 1 assay endpoint. This assay endpoint, ACEA_ER_80hr_Positive, was analyzed in the positive analysis fitting direction relative to DMSO as the negative control and baseline of activity. Using a type of growth reporter, measures of the cells for gain-of-signal activity can be used to understand the signaling at the pathway-level as they relate to the gene ESR1. Furthermore, this assay endpoint can be referred to as a primary readout, because this assay has produced multiple assay endpoints where this one serves a signaling function. To generalize the intended target to other relatable targets, this assay endpoint is annotated to the nuclear receptor intended target family, where the subfamily is steroidal.
The xCELLigence system Multi-E-Plate stations were used to measure the time-dependent response to chemicals. Each compound was tested in an eight-point, 1:4 serial dilution series starting at a maximum final concentration of 100 uM. A maximum starting concentration of 0.5% DMSO was present in the 100 uM chemical samples and was diluted along with the test article dilution series. The screen was performed in biological duplicate using two separate, 96-well, E-Plates 96 for each dilution series (n = 2). Positive controls (MG132 and E2) and a negative control (assay media) were tested in quadruplicate on each testing plate. […] Reference compounds were tested with 8 concentrations with 1:5 serial dilutions. All screening was carried out by ACEA Biosciences, Inc. (San Diego, CA). T-47D cells purchased from ATCC were maintained in RPMI1640 media supplemented with 10% characterized fetal bovine serum (FBS). […] Cells were then detached and seeded in E-Plates 96 in assay medium. After overnight monitoring of growth once every hour, compounds were added to […] cells and remained in the medium until the end of the experiment. Cellular responses were then recorded once every 5 min for the first 5 h, and once every hour for an additional 100 h.

Compound | outcome | AC50
c1cc(-c2ccncc2)ccn1 | inactive | –
CCCCCCCC=O | inactive | –
CCCCCCCCCCCC(=O)OC | inactive | –
O=C(O)Cc1ccccc1Nc1c(Cl)cccc1Cl | – | 50 µM (active)
O=c1c(O)c(-c2ccc(O)c(O)c2)oc2cc(O)cc(O)c12 | – | 26.4 µM (active)
CC(C)(C)c1cc(O)c(C(C)(C)C)cc1O | inactive | –
OC[C@@H](O)[C@@H](O)[C@H](O)[C@H](O)CO | inactive | –
Nc1nc(N)c2nc(CNc3ccc(C(=O)N[C@@H](CCC(=O)O)C(=O)O)cc3)cnc2n1 | inactive | –
CC(C)c1ccc(C(=O)N=C(N)N)cc1S(C)(=O)=O | inactive | –
CC1(C)CC(N=C=O)CC(C)(CN=C=O)C1 (stereo not given) | inactive | –
O=C(O)CCCCC(=O)O | inactive | –
Cc1ccc(C)c(C)c1 | inactive | –
CCOc1ccc2c(c1)C(C)=CC(C)(C)N2 | inactive | –
CC1(C)NC(=O)NC1=O | inactive | –
COc1cc(C=O)ccc1O | inactive | –
Cc1cc(=O)[nH]c(=S)[nH]1 | inactive | –
CC1=C(/C=C/C(C)=C/C=C/C(C)=C/CO)C(C)(C)CCC1 | inactive | –
COc1cc(/C=C/C(=O)CC(=O)/C=C/c2ccc(O)c(OC)c2)ccc1O | inactive | –
Cc1c(C(=O)O)c(O)cc2c1C(=O)c1c(O)c([C@@H]3O[C@H](CO)[C@@H](O)[C@H](O)[C@H]3O)c(O)c(O)c1C2=O | inactive | –
CCCCCCCCCCCCCO | inactive | –

Compound | outcome | AC50
Cc1ccc2ncccc2c1 | inactive | –
CCNc1cccc(C)c1 | inactive | –
CNC(=O)[C@H]1O[C@@H](n2cnc3c(NCc4cc(Cl)ccc4OCc4cc(C)no4)ncnc32)[C@H](O)[C@@H]1N | inactive | –
CCOC(=O)C(C)(C)Oc1ccc(Cl)cc1 | inactive | –
CCCCOC(=O)CCCCCCCCC(=O)OCCCC | inactive | –
Cc1oc(-c2ccccc2)nc1CCOc1cccc2c1ccn2CCC(=O)O | inactive | –
Cc1cccc([N+](=O)[O-])c1C | inactive | –
Cc1ccc(Cl)cc1 | inactive | –
CCCc1cc(=O)[nH]c(=S)[nH]1 | – | 0.747 µM (active)
C=CCc1ccc(O)c(OC)c1 | inactive | –
CC(CO)OC(C)CO (stereo not given) (tested in a mixture with another compound) | inactive | –
C[Si]1(C)O[Si](C)(C)O[Si](C)(C)O[Si](C)(C)O1 | inactive | –
CC=Cc1ccc(O)c(OC)c1 | inactive | –
Cc1ccc(C(C)C)c(O)c1 | inactive | –
Cc1ccc(N(C)C)cc1 | inactive | –
Clc1cc(Cl)c(Cl)cc1Cl | inactive | –
COc1cccc2c1C(=O)c1c(O)c3c(c(O)c1C2=O)C[C@@](O)(C(=O)CO)C[C@@H]3O[C@H]1C[C@H](N)[C@H](O)[C@H](C)O1 | inactive | –
NCCO | inactive | –
Cc1cccc(C)c1O | inactive | –
CCCCCCC(=O)OCC | inactive | –
